The record followed here is PubChem BioAssay (NCATS).

Records with an inconclusive call do not appear. A call without a number means that no potency is given here. A number with no mark means an inactive call. Activity calls are given as the source filed them. Calls follow the shape of the full dose curve; tested in HEK293 reporter line.

This experiment can be described thus: qHTS for Inhibitors of the Functional Ribonucleoprotein Complex (vRNP) of Lymphocytic Choriomeningitis Arenaviruses (LCMV): Viability assay - alamar blue signal for LCMV Primary Screen (AID 1347085). Also: nearly all actives have a fitted effect of over 80% in size. Conditions: alamar blue viability counter-screen, LCMV vRNP screen cells; series mostly up to 57.5 µM.
For the compound `Cc1ncc(CSSCc2cnc(C)c(O)c2CO)c(CO)c1O`, the Potency result is “inactive”. `CC1(C)OC[C@@H](COC(=O)CCc2ccc(OC[C@@H](O)CNCCNC(=O)N3CCOCC3)cc2)O1`: the Potency result is “inactive”.

For `Cc1ccc(Nc2c(F)cccc2Cl)c(CC(=O)O)c1`, the Potency result is “inactive”. As for `COc1ccnc2c1CCCCC2S(=O)c1nc2ccccc2[nH]1` (stereo not given), the Potency entry was “inactive”.

Consider `C=CCCCCCCCCC(=O)O`, for which the Potency result is “inactive”.

As to `C=CCc1ccccc1OCC(O)CNC(C)C` (stereo not given), the Potency result was “inactive”. On to `CCN(CCCCOC(=O)c1ccc(OC)c(OC)c1)C(C)Cc1ccc(OC)cc1` (stereo not given), for which the Potency result was “inactive”. The same measure, in the same setting: the result for `CN(C(=O)c1c(O)c2ccccc2n(C)c1=O)c1ccccc1` reads “inactive”; that for `C=C1C[C@H]2[C@@H]3C=C(C)C4=CC(=O)CC[C@]4(C)[C@H]3CC[C@]2(C)[C@@]1(OC(C)=O)C(C)=O`, “inactive”. Same read-out and setting: to `CC[N+](CC)(CC(=O)Nc1c(C)cccc1C)Cc1ccccc1` belongs “inactive”; to `CCCC(=O)O[C@]1(C(=O)CC)CC[C@H]2[C@@H]3CCC4=CC(=O)CC[C@]4(C)[C@H]3[C@@H](O)C[C@@]21C`, “inactive”. On to `CCCNC(C)(C)COC(=O)c1ccccc1`, for which the Potency result is “inactive”. Consider `CCCCNc1c(C(=O)OCC)c(C)nc2c1cnn2CC`, for which the Potency result was “inactive”. On the same count and under the same terms, the result for `C[C@@H](O)[C@H]1C(=O)N2C(C(=O)O)=C([C@H]3CCCO3)S[C@H]12` reads “inactive”; that for `CCOc1ccc(NC(C)=O)cc1`, “inactive”. In the case of `CCN(CC)CCSC(=O)C(c1ccccc1)c1ccccc1`, the Potency result is “inactive”. On to `OC[C@@H](O)[C@H](O)[C@H](O)[C@@H](O)CO`, for which the Potency result was “inactive”.

In the case of `NS(=O)(=O)c1cc(C(=O)O)c(NCc2ccco2)cc1Cl`, the Potency entry was “inactive”. For `COc1ccc(-c2cc(C(F)F)nn2-c2ccc(S(N)(=O)=O)cc2)cc1F`, the Potency entry is “inactive”. Turning to `CNc1c2c(nn1C)CCCC2`, the Potency result is “inactive”. For `c1cnc(N2CCN(Cc3ccc4c(c3)OCO4)CC2)nc1`, the Potency result was “inactive”.

As for `N[C@@H](Cc1ccc(O)cc1)C(=O)O`, the activity change, negative = lower viability is 1.19% [at 11.5 µM]. On to `OC(C#CCN1CCCC1)(c1ccccc1)c1ccccc1`, for which the Potency result is “inactive”.

Consider `CN1C(=O)CC(c2ccccc2)C1=O` (stereo not given), for which the Potency result is “inactive”. Regarding `CCOC(=O)[C@H](CCc1ccccc1)N[C@H]1CS[C@H](c2cccs2)CN(CC(=O)O)C1=O`, the Potency result was “inactive”. The same measure, in the same setting: the result for `N[C@H](Cc1c[nH]c2ccccc12)C(=O)O` reads “inactive”; that for `CCOc1c(N2CCOCC2)cnn(C)c1=O`, “inactive”. Take `CCOC(CN1CCN(CC(C)C(=O)c2ccccc2)CC1)c1ccccc1` (stereo not given): the Potency entry was “inactive”. `C=C(C)C(=O)OCC(O)CO` (stereo not given): the Potency entry is “inactive”.

Consider `NC(=O)C1(N2CCCCC2)CCN(CCCC(=O)c2ccc(F)cc2)CC1`, for which the Potency result is “inactive”. Take `O=C(/C=C/c1ccc(O)c(O)c1)O[C@@H]1C[C@@](OC(=O)/C=C/c2ccc(O)c(O)c2)(C(=O)O)C[C@@H](O)[C@@H]1O`: the Potency result is “inactive”. The same measure, in the same setting: the result for `CC(=O)O[C@H]1CC[C@@]2(C)C(=CC[C@@H]3[C@@H]2CC[C@]2(C)C(C(C)=O)=CC[C@@H]32)C1` reads “inactive”.

`CC(C)Cc1ccc(C(C)C(=O)OCc2ccccn2)cc1` (stereo not given): the Potency entry is “inactive”. As to `CC(=O)OCC(=O)Nc1cc(C#N)cc(NC(=O)COC(C)=O)c1Cl`, the Potency result is “inactive”. Turning to `CCOC(=O)c1cc(=O)c2c(OCC(COc3cccc4oc(C(=O)OCC)cc(=O)c34)OC(=O)[C@@H](N)CCCCN)cccc2o1`, the Potency entry was “inactive”. On to `CCN[C@H]1C[C@H](C)S(=O)(=O)c2sc(S(N)(=O)=O)cc21`, for which the Potency result was “inactive”. Turning to `NCC1CCC(C(=O)Oc2ccc(CCC(=O)O)cc2)CC1` (stereo not given), the Potency entry was “inactive”. For the compound `CCc1cccc2c(CCO)c[nH]c12`, the Potency result is “inactive”. In the case of `Oc1ccc(Cl)cc1Cc1cc(Cl)ccc1O`, the Potency entry was “inactive”.

With `CCC(CN)=C(c1ccccc1)c1ccccc1`, the Potency entry was “inactive”.
